Screening results as filed in PubChem.
An excerpt weighted towards active compounds, which were near 19% of everything screened.
HT1080 IDH1KD tx = HT-1080 IDH1 knockdown cell toxicity (counter line). HT-1080 IDH1 knockdown viability, ATP luminescence, 48 h. Potency, µM (highest dose often 46.1 µM), usual class: cytotoxic. actives 2% (n = 360,000)
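Using the IDH1-knockdown HT-1080 line run in the same batch and compound series as the NT line, viability after 48 h at 37 °C was determined by CellTiter-Glo luminescence and expressed as % activity.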
DT40 TDP1 CPT = DT40-hTDP1 cell growth loss with CPT; chicken DT40 Tdp1-/-;hTDP1 cells + 20 nM CPT, ATP luminescence, 48 h; Potency, µM (series often up to 46.2 µM), usual class: inhibitors; actives 12% (n = 420,000); AID 686979; also: nearly all actives have a fitted effect of over 55% in size
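Cell growth measured by CellTiter-Glo luminescence after a minimum 48 h, 37 C compound exposure with 20 nM CPT in Tdp1-knockout DT40 cells stably expressing hTDP1, seeded 400/well; qHTS titration format.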
HT1080NT lethal = kills 2HG-producing HT-1080-NT fibrosarcoma cells; AID 686970; HT-1080-NT fibrosarcoma viability, CellTiter-Glo ATP luminescence, 48 h; Potency, µM (top dose mostly 46.1 µM), usual class: cytotoxic; actives 1.6% (n = 360,000);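 also: NT is the 2HG producing partner of a matched IDH1 knockdown line; nearly all actives have a fitted effect of over 55% in size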
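HT-1080-NT; 750 cells/well; 5% FBS RPMI; 48 h compound, 37 degrees C; CellTiter-Glo luminescence; curve fitting and curve-class assignment.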
TDP1 cell noCPT = qHTS for Inhibitors of human tyrosyl-DNA phosphodiesterase 1 (TDP1): qHTS in cells in absence of CPT; DT40 Tdp1-/- hTDP1 cells, no CPT, ATP luminescence, 48 h; Potency, µM (doses to about 46.2 µM), most hits filed as inhibitors; actives 15% (n = 420,000); AID 686978, 2013; also: nearly all actives have a fitted effect of over 55% in size
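Growth kinetics read by CellTiter-Glo luminescence after ≥48 hr at 37 °C. Cells: DT40 Tdp1-/- stably carrying human TDP1, 400 per well, compound exposure in the absence of CPT (DMSO vehicle).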
IL1B secr inh = inhibitors of inflammasome signaling (IL-1 beta secretion); THP-1 LPS/ATP IL-1B secretion, AlphaLISA, 16 h; hits give low values; activity change, % at 57.5 µM; actives 4.7% (n = 360,000); AID 743279; in the data active = activity change below about -50%; inconclusive = mostly about -30% to -49%
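Secreted IL-1B measured by AlphaLISA bead assay after 16 h compound exposure of THP-1 cells; compounds (final up to 57.5 uM) added 1 h before LPS (250 ng/mL) and ATP (1.25 mM) stimulation; lower signal means less secretion.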
Numbers stand for hits; i = inactive; ? = inconclusive; nt = no result given. Unless noted, calls follow the shape of the dose curve; as a rule, active = well fitted curve in the direction sought with a large enough effect; inconclusive = small, poorly fitted or top-dose-only effect, or another doubt; inactive = no such curve, though single readings can be large; an effect the other way counts as inactive or inconclusive.

SMILES | HT1080 IDH1KD tx | DT40 TDP1 CPT | HT1080NT lethal | TDP1 cell noCPT | IL1B secr inh
CCOC(=O)CNC(=S)n1ncnc1N | i | 16µM | i | ? | i
COc1ccc(-c2nn3c(=O)c(C)nnc3s2)cc1 | i | i | i | i | i
COc1ccc(S(=O)(=O)N2CCCC(C(=O)Nc3cccc(C(C)=O)c3)C2)cc1 (stereo not drawn) | i | ? | i | ? | i
COc1ccc(/C=C/C(=O)Nc2cc(C)nn2-c2nc3ccccc3[nH]2)cc1 | i | ? | i | 18.4µM | i
COCC(=O)Nc1ccc(N2CCOCC2)c(S(=O)(=O)Nc2ccccc2OC)c1 | i | i | i | ? | i
COc1cc(CNC(=O)c2cc(-c3cc(F)ccc3OC(C)C)n[nH]2)cc(OC)c1 | ? | 16µM | ? | ? | ?
Cc1cc(Nc2cccc(Cl)c2)c2ccccc2n1 | i | 20.6µM | i | 23.1µM | ?
CSc1cccc(NC(=O)Nc2ccccc2OCc2cc(=O)n3cc(C)ccc3n2)c1 | nt | 23µM | nt | 21µM | nt
Cc1ccc2c(c1)N(CC(=O)NC1CCCCC1)C(=O)c1cccnc1O2 | i | i | i | i | i
Cc1cc(C)nc(N2CCC(C(=O)NCc3ccccc3)CC2)n1 | i | i | i | i | i
C[C@H](OC(=O)N1CCN(C(c2ccccc2)c2ccccc2)CC1)[C@@H]1O[C@@]2(C)CCC[C@H]1O2 | i | ? | i | ? | i
O=c1[nH]cnc2sc3c(c12)CCN(Cc1ccccc1)C3 | i | ? | i | ? | i
Cc1cc(C)c2nc(N(Cc3cccnc3)C(=O)c3ccc(S(=O)(=O)N(C)C)cc3)sc2c1 | nt | ? | nt | 18.4µM | nt
Cc1ccc(C(=O)c2cncc(Br)c2)cc1 | i | ? | i | ? | ?
COc1ccc(OC[C@@H](O)CNC(=O)c2cccc3c2C(=O)c2ccc(Cl)cc2S3(=O)=O)cc1 | i | i | i | ? | i
COCCNc1nc(NCCOC)c2sc(-c3ccccc3)cc2n1 | i | 25.9µM | i | 25.9µM | nt
Cc1cccc(CNC(=O)C2CCCN(c3nn4c(=O)cc(C)nc4s3)C2)c1 (stereo not drawn) | i | i | i | i | i
O=C1C(=O)N(C2CCN(C(=O)c3ccccc3Cl)CC2)CCN1Cc1ccc(F)cc1 | nt | i | nt | i | nt
Cn1cc(C(=O)N/N=C/c2cccc(O)c2)ccc1=O | i | i | i | i | i
COc1ccc(CNc2ncc(-c3ccc(F)cc3)n2C)cc1OC | i | ? | i | 23µM | i
Cc1ccc(NC(=O)N2CCCN(C(=O)OC(C)(C)C)CC2)cc1Cl | i | i | i | ? | i
Nc1[nH]c(C(=O)c2ccccc2)c(-c2cccnc2)c1C(=O)NCCc1ccc(Cl)cc1Cl | i | ? | i | ? | i
O=C(NCc1ccccc1Cl)[C@@H]1CCCN1S(=O)(=O)c1ccc(Cl)cc1 | i | ? | i | 16µM | -51
COc1cccc(-c2nnc3sc(-c4ccccc4)nn23)c1 | i | ? | i | 23.1µM | i
O=C(NCc1ccc(Cl)cc1)c1ccc(-c2ccccc2C(F)(F)F)o1 | i | 20.6µM | i | 23.1µM | i
SMILES | HT1080 IDH1KD tx | DT40 TDP1 CPT | HT1080NT lethal | TDP1 cell noCPT | IL1B secr inh
CCCCCn1c(=O)[nH]c2cc(C(=O)NCCN3CCC(C)CC3)ccc2c1=O | i | i | i | ? | i
C[C@@]12CCC3[C@@](CCC4[C@@]3(C)CCC[C@@]4(C)C(=O)NC3CCCCC3)(CC1=O)C2 (stereo partly drawn) | i | 18µM | i | 23µM | i
COc1ccc(CNC(=O)c2cnc3sc(N4CCC(C)CC4)nn3c2=O)c(OC)c1 | nt | i | nt | i | nt
O=C1Cc2cc(S(=O)(=O)N3CCCCC3)cc3c2N1CCC3 | nt | i | nt | i | nt
NC(=S)N=Nc1c(O)n(CCCl)c2ccccc12 | i | 13µM | i | 2.59µM | i
CCOc1ccc(NC(=O)Cc2c[nH]c3ccccc23)cc1 | nt | i | nt | i | nt
CCOc1ccc(C(=O)NCC(=O)N2CCC(C)CC2)cc1OCC | i | i | i | i | i
CCOCCCNC(=S)NNC(=O)CCn1nc(C)c(Br)c1C | 2.5µM | i | 0.89µM | i | i
CSc1cccc(Nc2cc(C(=O)NCCCN(C)c3ccccc3)c3ccccc3n2)c1 | nt | 15µM | nt | 13µM | nt
CCOC(=O)c1ccc(NC(=O)Cn2cc(C(=O)c3ccc(CC)cc3)c(=O)c3ccc(C)nc32)cc1 | nt | 11.6µM | nt | 5.8µM | nt
O=C(COC(=O)c1cccnc1Cl)Nc1ccc2c(c1)OCO2 | i | i | i | i | i
Clc1ccc(CN2CC[C@H]3C=CCc4cccc(c43)C2)cc1 | i | ? | i | 21µM | i
CCCCn1cnc2c(Sc3c([N+](=O)[O-])ncn3C)nc(N)nc21 | ? | i | i | ? | -94.7
Cc1ccc2oc(=O)c3cc(C(=O)NCCCN4CC(C)CC(C)C4)sc3c2c1 (stereo not drawn) | i | ? | i | ? | -83
Cc1csc(N2CCCC2c2nc3cc(Cl)c(N4CCCCC4)cc3n2CCCO)n1 (stereo not drawn) | i | ? | i | 16µM | i
COc1ccccc1C1C2=C(N=c3s/c(=C/c4cccc(OCC(=O)O)c4)c(=O)n31)c1ccccc1CC2 (stereo not drawn) | ? | i | ? | i | i
CC(=O)c1cccc(-n2c(CCC(=O)O)ccc2-c2ccc(C)cc2)c1 | i | i | i | i | i
COc1ccc(Nc2nc3c(S(=O)(=O)c4ccccc4)nnn3c3ccc(Cl)cc23)c(OC)c1 | nt | i | nt | i | nt
CCOC(=O)C1(CCCc2ccccc2)CCN(C(=O)CCCn2cncn2)CC1 | i | ? | i | 26µM | i
Cc1ccc(Nc2nc(CSc3nnnn3-c3ccccc3)cs2)cc1 | i | ? | i | 18.4µM | i
CC(NCC(=O)Nc1ccccc1C(=O)NC1CC1)c1ccco1 (stereo not drawn) | i | i | i | i | i
CCc1ccc(NC(=S)Nc2cccc3cnccc23)cc1 | i | ? | i | 15µM | i
